Many of the other results were omitted from the sample, so hits are more common in it than they were.
TTR transcr act = increases transthyretin transcription | SH-SY5Y TTR promoter Gaussia luciferase, luminescence; 100% = recombinant luciferase protein wells | activation, % at 16.7 µM | 92,000 compounds, 1.3% hits;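 active = activation above the mean of all tested compounds plus 3 SD, cut at about 9.5% in these data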;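 also: cells exposed to compounds for one day before reading; 0% = median of all test compound wells on the plate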
TTR inh HuH7 = HuH7 TTR transcription inhibition, counter-screen. shares compounds with TTR transcr act. HuH7 TTR promoter-Gaussia luciferase reporter, luminescence. inhibition, % at 16.7 µM. 1,100 compounds, 4% hits. AID 1117279;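 active = average inhibition above the solvent-only control wells' mean plus 3 SD, cut at about 15% in these data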;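 also: 0% = cells with DMSO only and 100% = cells with inhibitor control FD; inhibitors lower well luminescence so higher value means more inhibition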
TTR up confirm = human TTR transcription activation, confirmation; shares compounds with TTR transcr act; SHSY5Y TTR promoter Gaussia luciferase, luminescence; 100% = purified Lucia enzyme wells, no cells; activation, % at 16.7 µM; 1,100 tested, under 10 active;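 active = mean activation above a set limit taken from the earlier primary screen, cut at about 11% in these data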;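 also: 0% = DMSO-treated cells and 100% = recombinant Lucia luciferase without cells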
* hit, by the source's call.

SMILES	TTR transcr act	others
COc1ccc(NC(=O)CC(=O)Nc2ccc(OC)cc2)cc1	1.7
C=CC[C@H](CC(=O)NCCO)C(=O)NCCOC(=O)[C@@H](CC=C)CC(=O)OC(C)(C)C	13.0*	TTR inh HuH7=-8.5;TTR up confirm=1.4
Oc1ccc(CNc2ccccc2Br)c2cccnc12	-1.3
COc1ccc(NC(=S)N(Cc2cccc(Br)c2)CC2CCC(C(=O)O)CC2)cc1 (configuration not stated)	43.4*	TTR inh HuH7=-21.1;TTR up confirm=-0.7
CC(C)CN(CCCNC(=O)CN1C(=O)COc2ccc(S(=O)(=O)N3CCC(C)CC3)cc21)CC(C)C	-0.4
Cc1ccccc1-c1cnc2c(c1)C(=O)N([C@@H](C)CO)C[C@@H](C)[C@H](CN(C)Cc1ccccc1F)O2	-1.0
CC(C)(C)c1ccc(C(=O)NC2CCS(=O)(=O)C2)cc1 (configuration not stated)	5.4
O=[N+]([O-])c1ccc(C=NN2CCNC2=S)o1	10.0*	TTR inh HuH7=7.7;TTR up confirm=0.9
S=c1[nH]nc(COc2ccccc2)n1/N=C/C=C/c1ccccc1	19.5*	TTR inh HuH7=-3.5;TTR up confirm=1.3
Cc1ccccc1-c1cc2c(c3c1ccn3C)C1CCC2C1 (configuration not stated)	10.3*	TTR inh HuH7=-5.7;TTR up confirm=0.8
CCC1NC(=O)c2cc3ccccc3cc2-n2c1nc1cc(OC)c(OC)cc1c2=O (configuration not stated)	-1.2
Cc1onc(C(=O)N2CCN(C(c3ccc(F)cc3)c3ccc(F)cc3)CC2)c1[N+](=O)[O-]	-3.0
Cc1ccc2nc(SCC(=O)Nc3ccc(C)c(Cl)c3)nc(=O)n2c1	1.1
CCCCCCC/C=C(\C)[C@@H](O)[C@@H](C)C(=O)N1CCC[C@@H]1C(=O)O[C@H](C(=O)O[C@@H](C)C(=O)O)[C@@H](C)CC	0.5
Cc1ccc(S(=O)(=O)N2CCCCC2)cc1C(=O)NCc1ccncc1	-0.2
O=C(CSc1ncccc1C(=O)O)c1cccc(C(F)(F)F)c1	-1.3
COc1ccc(-c2cc(C)no2)cc1S(=O)(=O)NCc1cccc(C)c1	9.8*	TTR inh HuH7=28.2*;TTR up confirm=-1.0
Cc1ccc(NC(=S)NC(=O)C2CCCCC2)c(Br)c1	0.9
C[C@H]1CN([C@@H](C)CO)S(=O)(=O)c2ccc(C#CC3(O)CCCC3)cc2O[C@@H]1CN(C)C(=O)Cc1cccnc1	0.6
O=C(CSc1nc2ncc(Cl)cc2[nH]1)NCC(=O)Nc1ccc(F)c(F)c1F	10.6*	TTR inh HuH7=-11.1;TTR up confirm=0.1
COCCN(CC(=O)NCC1CCCO1)C(=O)CCC(=O)Nc1cc(C)ccn1 (configuration not stated)	-0.1
COc1ccccc1N(C(=O)c1snc(C(N)=O)c1N)C(C(=O)NCCC(C)C)c1ccco1 (configuration not stated)	-1.4
Cn1cc(CCNC(=O)CC2C(=O)NCCN2Cc2cccc(Oc3ccccc3)c2)cn1 (configuration not stated)	1.4
CC(C)c1ccc(NC2CCCN(C(=O)CCN3CCCCC3=O)C2)cc1 (configuration not stated)	-0.1
CC(C)c1ccc(NC(=O)C2(C)Cc3c(-c4ccc(C(N)=O)cc4)ccnc3O2)cc1 (configuration not stated)	0.7
SMILES	TTR transcr act	others
COc1ccc(CN2C(=O)C(CC(=O)NCCCN(C)C)CC(C(=O)N(C)C)=C2C)cc1 (configuration not stated)	2.5
CC(C)c1cc(-c2cc(-c3ccc(Cl)cc3)on2)nc(NC2CCCC2)n1	0.2
CC(Oc1cccc2cccnc12)C(=O)N/N=C/c1ccccc1 (configuration not stated)	-2.2
Cc1cc(C)c(N=Cc2c(O)c3ccccc3oc2=O)c(C)c1	-1.8
COc1ccc(C2N(C(=O)N(C)C)CCN2S(=O)(=O)c2ccc(OC)cc2)cc1 (configuration not stated)	0.1
N#Cc1cccc(NC(=O)c2cc(C3CCCCN3C(=O)c3ccc4c(c3)CCO4)on2)c1 (configuration not stated)	-0.8
CCOc1cc(OCC)cc(C(=O)N2CCC[C@H]2C(=O)N2CCC[C@H]2C(=O)N[C@@H](C)c2ccccc2)c1	3.4
CN(CCc1ccccc1)C(=O)c1cccc(NC(=O)Cc2cccc(NC(=O)C3CCN(C(=O)C4CCC4)CC3)c2)c1	-1.8
Cc1ccc(CN[C@@H]2CC[C@@]34CCCN3C(=O)CCC[C@H]4C2)o1	0.2
Cn1cnc2nc[nH]c2c1=O	0.2
O=S(=O)(c1ccc(SCCOc2ccc(Br)cc2)nc1)N1CCCC1	-1.9
CCN(C(=O)[C@@H](C)[C@@H](O)c1ccc(C(C)=O)cc1)c1ccccc1	11.3*	TTR inh HuH7=-4.1;TTR up confirm=-0.4
CC(C)(C)NC(=O)C(c1ccco1)N(Cc1ccc(F)cc1)C(=O)c1snc(C(N)=O)c1N (configuration not stated)	10.3*	TTR inh HuH7=0.9;TTR up confirm=-0.3
Cc1ccc(NC(=O)CSCC(=O)N(C)CC(=O)Nc2cccc(F)c2)cc1	-0.5
CC1CCCCC1NS(=O)(=O)c1ccc(-n2cnnn2)cc1 (configuration not stated)	0.5
CC(=O)c1cc(-c2cccc(CO)c2)c(=O)n2c1CCC2	1.0
COc1cc(C(=O)N2CCN(C(=O)c3ccco3)CC2)cc(OC)c1OC	-3.2
Cc1cccc(CN[C@@H]2CC[C@@]34CCCN3C(=O)CCC[C@H]4C2)c1	-1.4
C[C@@H]1CCN(C2CC2)S(=O)(=O)c2c(cccc2N2CC[C@H](N(C)C)C2)O1	0.8
CCOc1ccc(C(=O)NCc2ccccc2OC)cc1	15.1*	TTR inh HuH7=-11.6;TTR up confirm=0.2
CCOc1ccc(/C=N/NC(=O)CSc2n[nH]c(=O)[nH]c2=O)cc1OC	1.2
COC(=O)CN(c1ccc(C(C)C)cc1)S(=O)(=O)c1c(C)[nH]c(=O)[nH]c1=O	2.8
O=C(Nc1ccc(Br)cc1)OC1CC2CC1[C@H]1CCCCN1C2 (some centres not stated)	2.1
O=C(O)CCN1C(=O)NC2(CCCC2)C1=O	17.0*
C[C@H]1CCCCO[C@@H](CN(C)C(=O)NC2CCCCC2)[C@@H](C)CN([C@@H](C)CO)C(=O)c2cc(NC(=O)Cc3ccccc3)ccc2O1	-1.8
SMILES	TTR transcr act	others
C/C(=N\O)c1ccn(S(=O)(=O)c2ccc(Cl)cc2)c1	26.2*	TTR inh HuH7=-23.1;TTR up confirm=3.8
Cc1cc(C(=O)OCC(=O)Nc2cccc(S(=O)(=O)N3CCOCC3)c2)c(C)o1	-0.4
COc1cc(F)c(S(=O)(=O)N2CCCN(S(=O)(=O)c3cccc(N)c3)CC2)c(F)c1	1.3
CCn1c(=O)c(CCC(=O)N2CCN(c3ccccn3)CC2)c(C)c2c(C)nn(-c3ccccc3)c21	-1.0
COc1ccc(C2c3ccc(O)cc3Oc3ncn4nc(-c5ccncc5)nc4c32)cc1OC (configuration not stated)	-1.4
Cc1cccnc1NC(=S)NC(=O)/C=C/c1ccco1	11.6*	TTR inh HuH7=-0.1;TTR up confirm=-0.2
CCOC(=O)NNC1CC(=O)N(c2ccccc2)C1=O (configuration not stated)	2.2
Nc1[nH]c(C(=O)c2ccccc2)c(-c2ccc(Cl)cc2)c1C(=O)NCCC1=CCCCC1	-0.4
COc1ccc(/C=N/N2CCOCC2)cc1Cn1nc(C)c([N+](=O)[O-])c1C	9.4
Cc1ccc(NC(=O)CCn2ccc([N+](=O)[O-])n2)nc1	29.5*	TTR inh HuH7=8.1;TTR up confirm=0.6
c1ccc(SCc2nc3ccccc3[nH]2)nc1	14.0*	TTR inh HuH7=-23.0;TTR up confirm=1.3
CCC[C@H]1[C@@H](NC(=O)c2ccc(OC)cc2)CC[C@@]23CCCN2C(=O)CCC[C@@H]13	2.0
